Most compounds without a hit are left out; they make up all but 1.4% or so of the library.
Mtb MenB inh = M. tuberculosis MenB inhibitors, primary screen, biochemical, absorbance | 1,4-dihydroxy-2-naphthoyl-CoA synthase (Mycobacterium tuberculosis (strain ATCC 25618 / … | MenB enzyme assay, absorbance read-out | inhibition, % (no concentration beside the values) | 100,000 compounds, 0.43% hits | AID 540299, 2011; in the data active means inhibition above about 21%, passing the limit was not always enough
AID504770 = growth inhibition of E. coli YBA685, primary screen, V. cholerae RctB inhibitors | z-score (no concentration beside the values) | AID 504770, 2011 | 130,000 compounds, 0.27% hits | E. coli YBA685 rctB-dependent plasmid, OD600 growth, 3 h; stronger effect = lower value; in the data active means z-score below about -2, passing the limit was not always enough
Polio RdRp inh = poliovirus RdRp elongation inhibitors, primary screen, biochemical, fluorescence polarization, total intensity; Genome polyprotein (Poliovirus type 1 (strain Mahoney)), P03300; poliovirus polymerase elongation; stronger effect = lower value; % elongation, % (compound at 16.7 µg/mL); 150,000 compounds, 0.66% hits; in the data active means % elongation below about 90%
Target sequence (P03300 1749-2209 limits assumed): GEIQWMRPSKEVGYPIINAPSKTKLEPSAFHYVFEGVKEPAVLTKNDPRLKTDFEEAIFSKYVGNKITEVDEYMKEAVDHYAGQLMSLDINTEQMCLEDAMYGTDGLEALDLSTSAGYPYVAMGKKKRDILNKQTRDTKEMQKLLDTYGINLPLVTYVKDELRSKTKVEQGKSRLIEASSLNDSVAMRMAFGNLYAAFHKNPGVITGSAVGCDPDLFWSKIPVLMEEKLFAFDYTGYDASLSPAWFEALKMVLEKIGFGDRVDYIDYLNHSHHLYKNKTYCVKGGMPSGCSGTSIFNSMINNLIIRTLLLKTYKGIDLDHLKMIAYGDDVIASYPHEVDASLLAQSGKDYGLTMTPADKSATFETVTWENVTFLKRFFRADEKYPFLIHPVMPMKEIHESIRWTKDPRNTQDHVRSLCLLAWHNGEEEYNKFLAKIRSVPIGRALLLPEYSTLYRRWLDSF
Mtb MbtI inh = MbtI salicylate synthase inhibitors, primary screen, biochemical, fluorescence intensity. P9WFX0. purified MbtI enzyme, fluorescence intensity read-out. inhibition, % (concentration not given with the values). 100,000 compounds, 0.89% hits; in the data active means inhibition mostly above about 56%, no sharp cut-off; inactive means mostly below about 77%
* marks the source's active call; other numbers are inactive results; / = no result shown.

SMILES | Mtb MenB inh | AID504770 | Polio RdRp inh | Mtb MbtI inh
CCCn1c(=O)ccn(-c2ccccc2C)c1=O | -4 | -0.05 | 103 | -6
Cc1cccc2nc(-c3cc4ccccc4s3)oc(=O)c12 | / | 1.4 | / | /
CN1CCN(CCCNS(=O)(=O)c2ccc(-c3cc(C(F)(F)F)no3)s2)CC1 | -13 | -0.1 | 102 | -8
O/N=C/c1c(O)ccc2ccccc12 | 32* | -0.05 | 98 | -49
O=c1c(=Nc2ccc(O)cc2)c(=O)c2ccccc12 | / | 0.1 | 49* | 42
COc1ccc2nc(N=C(N)N)nc(C)c2c1 | 4 | 0.7 | 65* | /
O=C(Nc1ccc(F)cc1)c1cc2c(s1)-c1ccccc1SC2 | -30 | 0.95 | 104 | 92
Nc1nn(-c2ccc(Cl)cc2)nc1C(=O)c1ccccc1 | / | -0.8 | / | /
CSCc1nc2sc(C(=O)NC3CC3)c(C)c2c(=O)[nH]1 | -15 | -0.2 | 105 | -39
CCCC(/N=C/c1cc(Cl)ccc1O)/N=C/c1cc(Cl)ccc1O | -17 | -0.8 | 101 | -19
O=C(NC1(O)C(=O)c2ccccc2C1=O)c1ccccn1 | -10 | 0.6 | 54* | -8
Cc1nc2nc(C(F)(F)F)[nH]c2cc1Br | -32 | 0.4 | 104 | 70*
N#Cc1ccc(OC(C(F)(F)F)C(F)(F)F)cc1C#N | -23 | -0.45 | 100 | 1
CCC(=O)C1=C(c2ccc(F)cc2)N(C(=O)CC)n2cnnc2S1 | / | / | 86* | /
Cc1nnc(-n2nc(-c3ccccc3)cc2N)[nH]c1=O | / | -0.75 | / | /
O=C(O)C1CSC2(CCN(Cc3ccccc3)CC2)N1 (configuration not stated) | 38* | 0 | 99 | -3
Cc1ccc(S(=O)(=O)NC(=O)c2ccc(Cl)nc2Cl)cc1 | / | -0.55 | 62* | -4
O=C(O)CC(CP(c1ccccc1)c1ccccc1)C(=O)O (configuration not stated) | -146 | -1 | 101 | -17
CCOc1ccccc1NC(=O)c1ccc(C(=O)Nc2ccccc2OCC)cc1 | / | / | 108 | /
COC(=O)c1sc(NC(=O)c2ccccc2)c(C(=O)OC)c1C | -28 | -0.85 | 68* | /
CC1CCN(S(=O)(=O)c2ccc(C(=O)NCc3ccco3)cc2)CC1 | -14 | -0.3 | 89* | /
CCOC(=O)c1c(NC(=O)c2ccc(Br)cc2)sc2c1CCCC2 | / | / | 87* | /
Brc1ccc(NC2=Nc3ccccc3SC2)cc1 | / | -0.25 | / | /
Cn1c2ccccc2c2cc(C3Nc4ccccc4C(=O)N3O)ccc21 (configuration not stated) | -48 | 1.3 | 103 | 53
O=C(NC1CC1)c1cnn(-c2ccc(Cl)cc2)c1C(F)(F)F | / | 0.1 | / | /
SMILES | Mtb MenB inh | AID504770 | Polio RdRp inh | Mtb MbtI inh
COc1cc(Cl)ccc1N=NN1CCOCC1 | / | -3.9* | / | /
CN(C)C1(CNCc2nc3ccccc3c(=O)[nH]2)CCCCC1 | -43 | 0.35 | 95 | 19
O=C(NCc1n[nH]c(=O)c2ccccc12)NC1CCCCC1 | -14 | -1.3 | 108 | -10
COc1ccc(-c2nn(-c3ccccc3)cc2C=C2C(=O)CC(C)(C)CC2=O)cc1 | 2 | 0.05 | 102 | 6
COCCCNC(=O)c1cc(-c2cccnc2)nc2ccc(S(=O)(=O)N3CCC(C)CC3)cc12 | / | / | 47* | /
Cc1cc(C)c(C(=O)O)c(=S)[nH]1 | -22 | -2.5* | 102 | 89*
N#Cc1cccc(C(c2nnnn2Cc2ccccc2)N2CCCC2)c1 (configuration not stated) | 29* | 0.5 | 99 | -1
O=C(Nc1ccccc1)c1ccccc1OCC(=O)N1CCCC1 | -16 | -3* | 105 | -8
CCc1cc(=O)oc2c(C)c(OCC(=O)Nc3ccc4c(c3)OCO4)ccc12 | -20 | -0.7 | 80* | 7
CC1CCc2c(sc3nc(C(C)C)n4c(SCC(=O)NCc5ccco5)nnc4c23)C1 (configuration not stated) | 27* | 0.75 | 103 | 5
Nc1nnnn1/N=C1/C(=O)Nc2ccc(Br)cc21 | -60 | 0.15 | 72* | /
CC(C)(C)C1=NN(c2nc3ccc(Cl)cc3s2)C(=O)C1 | 9 | 1.4 | 106 | 60*
COC(=O)CSc1nc2ccccc2s1 | -14 | -0.25 | 102 | -4
CCOCCn1ccc2c(OCc3cccnc3)cccc2c1=O | -5 | -1.1 | 103 | 13
O=C1c2ccccc2C(=O)N1Cc1ccco1 | -7 | 0.25 | 103 | 1
C=C1C(C(=O)Nc2ccccc2N2CCOCC2)C1C(=O)Nc1ccccc1N1CCOCC1 (configuration not stated) | -26 | 0.25 | 103 | -11
CCCn1cnc2c1c(=O)[nH]c(=O)n2C | / | -3.7* | / | /
NC1CCc2cc(O)c(O)cc2C1 (configuration not stated) | / | / | 98 | 93*
COc1ccc(CSc2cccc3cccnc23)cc1 | / | -0.55 | 105 | 33
O=C(Nc1sc2c(c1C(=O)O)CCCC2)c1ccc(Br)cc1 | -20 | -1.4 | 85* | /
c1ccc(OCc2nn3c(-c4ccccc4)nnc3s2)cc1 | -45 | 0.55 | 96 | 86*
O=C(Nc1ccccc1)C(=S)NCc1ccco1 | -21 | 0.8 | 102 | 3
Cc1ccc(C)n1CCC(=O)O | -52 | 0.5 | 69* | 1
CN1C=C(c2ccccc2)N(c2ccccc2)C1 | -26 | 1.5 | 67* | /
COC(=O)c1ccc(NCC(O)Cn2nnnc2-c2ccccc2)cc1 (configuration not stated) | -5 | -0.4 | 104 | -11
SMILES | Mtb MenB inh | AID504770 | Polio RdRp inh | Mtb MbtI inh
O=C(Cn1c2ccc(F)cc2c2nc3n(c(=O)c21)CCS3)N1CCCC1 | 30* | 2.2 | 103 | 44
CCOC(=O)c1cnn(-c2ccccc2)c1NC(=O)c1ccccc1F | -1 | -0.9 | 102 | 2
CC1(C)Cc2[nH]c(=S)c(C#N)cc2CO1 | -85 | 1.1 | 101 | 92
NC(=O)CSc1nnc(COc2ccccc2Cl)n1C1CC1 | -24 | -0.5 | / | -9
CCOC(=O)c1c(C)oc2nc(COC(=O)c3cc(-c4ccc(Cl)cc4)nc4ccccc34)nc(N)c12 | -23 | -4.7* | 105 | -10
FC(F)(F)c1ccccc1NNC(=S)NCCN1CCOCC1 | -25 | 0.7 | 98 | 71*
COc1cc(F)nc(N)n1 | -10 | 0.25 | 102 | -3
COc1ccc(CN(C)C(C)C(=O)Nc2ccc3c(c2)OCCO3)c(OC)c1 (configuration not stated) | -28 | 0.3 | 103 | -6
CCOC(=O)c1cn(CC(=O)N(Cc2ccccc2)c2ccc(Br)cc2)nn1 | / | -0.4 | / | /
O=c1[nH]cc(NCCO)c(=O)[nH]1 | / | 0.65 | / | -6
Cc1nc(C(=O)NC2(O)C(=O)c3ccccc3C2=O)cs1 | / | -0.6 | / | /
NNC(=O)CSc1n[nH]c(=O)[nH]c1=O | -8 | -0.65 | 102 | 2
CC1=NOC(=O)/C1=C/c1ccc(O)cc1 | -38 | -1.9 | 99 | 92*
O=C(COC(=O)CSc1n[nH]c(-c2ccccc2)n1)NC1CCCCC1 | 11 | 0.9 | 84* | /
O=c1cccc2n1CC1CC(C2)N(c2nc(N3CCCCC3)nc(N3CCCCC3)n2)C1 (configuration not stated) | -28 | -0.5 | 103 | 14
Cc1sc2c(c1C)C1=NS(=O)(=O)CCN1C=N2 | -33 | 0.35 | 76* | 112

High-throughput results as filed in PubChem.
